# G9a block – inhibitors of human histone lysine methyltransferase G9a; Q96KQ7; G9a H3K9 monomethylation, AlphaScreen, 2 h; Potency, µM (doses to about 102 µM), inactives show top-dose activity, negative = inhibition, usual class: inhibitors; actives 8.8% (n = 350,000); AID 504332; also: potency is read from the fitted curve at half-maximal effect; % is scaled to controls: 0 for no effect and ±100 for the full control effect; nearly all actives have a fitted effect of over 75% in size
# Target sequence (Q96KQ7 913-1193 limits assumed): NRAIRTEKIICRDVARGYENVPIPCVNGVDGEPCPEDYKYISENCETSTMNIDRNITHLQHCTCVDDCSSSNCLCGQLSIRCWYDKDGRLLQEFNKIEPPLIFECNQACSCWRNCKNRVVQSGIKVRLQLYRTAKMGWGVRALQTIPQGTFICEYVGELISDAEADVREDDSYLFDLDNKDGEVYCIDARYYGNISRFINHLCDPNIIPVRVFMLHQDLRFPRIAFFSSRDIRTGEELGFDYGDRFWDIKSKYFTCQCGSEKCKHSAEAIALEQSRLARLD
#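 AlphaScreen detection with an anti-monomethyl H3K9 antibody quantified product after a 2 h room-temperature reaction containing 500 nM biotinylated H3K9 peptide, 20 µM SAM and 20 nM enzyme, which had been preincubated 15 min with compound.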
# CtBP-E1A blk – inhibitors of CtBP/E1A interaction. AlphaScreen GST-E1A/His-CtBP binding, 1536-well; hits give low values. activity change, % (no concentration beside the values). actives 0.49% (n = 340,000). AID 651724; in the data active = activity change below about -65%; inconclusive = mostly about -30% to -63%; also: % is scaled to controls: 0 for no effect and ±100 for the full control effect
#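 GST-E1A and His-tagged CtBP (125 nM each as 5X stock) were preincubated with pin-transferred compound for 2 h at 37 °C in the dark, then glutathione donor and nickel acceptor beads were added for 1 h before AlphaScreen reading.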
# BAZ2B inh – inhibitors of human BAZ2B bromodomain; AID 504333; AlphaScreen BAZ2B-H3K14Ac peptide displacement; actives 4.4% (n = 360,000); Potency, µM (top dose mostly 114 µM), for inactives: top-dose activity change, negative = inhibition, most hits filed as inhibitors; Q9UIF8; also: potency is read from the fitted curve at half-maximal effect; % is scaled to controls: 0 for no effect and ±100 for the full control effect; nearly all actives have a fitted effect of over 60% in size
#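 Compounds, titrated to a top concentration of 110 uM, were incubated 30 min at room temperature with preformed BAZ2B/acetyl-K14 H3 peptide complex (50 nM each). Proximity signal was measured by AlphaScreen after 20 min with beads.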
# JMJD2A Tudor – blocks the human JMJD2A Tudor domain; Potency, µM (titrated, usually from 114 µM), without a hit: top-dose activity change, negative = inhibition, usual class: inhibitors; actives 4.4% (n = 390,000); O75164; AlphaScreen JMJD2A-Tudor / H3K4me3 peptide binding; also: potency is read from the fitted curve at half-maximal effect; % is scaled to controls: 0 for no effect and ±100 for the full control effect; nearly all actives have a fitted effect of over 50% in size
# Six1-Eya2 blk – blocks human Six1 binding to Eya2 | Q15475+O00167 | AlphaScreen GST-Six1/His-Eya2 binding, biochemical; hits give low values | activity change, % (test concentration not listed) | actives 0.56% (n = 360,000); in the data active = activity change below about -65%; inconclusive = mostly about -30% to -63%; also: % is scaled to controls: 0 for no effect and ±100 for the full control effect
#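 AlphaScreen with GST-Six1 and His-Eya2 (5X mix: 250 nM and 500 nM), glutathione donor and nickel acceptor beads; buffer 50 mM Tris pH 8.0, 300 mM NaCl, 1 mM TCEP; 1 h at 37 C in the dark.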
# HP1b chromo inh – HP1-beta chromodomain-methylated histone interaction inhibition. Potency, µM (highest dose often 114 µM), inactives show at the highest dose activity change, negative = inhibition, usual class: inhibitors. actives 0.56% (n = 390,000). AlphaScreen HP1-beta / biotin-H3K9me3 peptide binding. P83916; also: potency is read from the fitted curve at half-maximal effect; nearly all actives have a fitted effect of over 70% in size
# Target sequence (P83916 whole entry, looked up): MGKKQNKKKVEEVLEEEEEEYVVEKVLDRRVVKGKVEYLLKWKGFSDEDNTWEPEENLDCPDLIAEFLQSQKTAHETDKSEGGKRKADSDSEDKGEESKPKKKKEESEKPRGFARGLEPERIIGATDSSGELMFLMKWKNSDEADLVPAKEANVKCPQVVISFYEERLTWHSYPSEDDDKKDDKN
#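 AlphaScreen: HP1-beta (50 nM) preformed 30 min with biotin-H3(1-18)K9me3 peptide (50 nM) in PBS pH 7.4, 0.01% Tween-20. Compound added for 30 min at RT, then streptavidin donor/nickel chelate acceptor beads (10 ug/mL) for 30 min.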
# Active calls of the source: *; ? = inconclusive; · = no result given; [ ] = dose if it differs, or a comment. Rows were chosen to be rich in hits. Some 10% of all compounds tested hit in one or more screens of this group. Unless noted, calls follow the shape of the dose curve; as a rule, active = well fitted inhibition curve with a large enough effect; inconclusive = small, poorly fitted or top-dose-only effect; inactive = no such curve, though single readings can be large or run the other way.
SMILES,G9a block,CtBP-E1A blk,BAZ2B inh,JMJD2A Tudor,Six1-Eya2 blk,HP1b chromo inh
COc1ccc(N2CCN(C(=O)c3cc(C4CC4)nn3-c3ccccc3)CC2)cc1,?,-28,45µM*,50µM*,-29,?
S=C(Nc1ccccc1)Nc1nc2ccccc2n1CCOc1ccc(Cl)cc1,-10%[59 µM],-25,7.1µM*,?,0,?
CCOC(=O)CN1NC2(CCC(C)CC2)NC1=S (centres undefined),25µM*,1,?,28µM*,4,33%
CC[C@]12c3[nH]c4cc(CCC(=O)N(C)C)ccc4c3CCN1C(=O)[C@@H](CC(=O)NCCc1ccccn1)C[C@@H]2C(=O)N1CCN(C(=O)C2CC2)CC1,·,-1,·,-11%,-1,61%
O=C(CSc1ccc2c(c1)OCCO2)Nc1ncccc1O,5%[0.501 µM],-9,?,50µM*,-20,37%
O=c1c(-c2ccccc2)c1-c1ccccc1,29%[59 µM],·,-10%,·,·,·
COc1ccc(NC2c3ccccc3C(=O)N2Cc2ccccc2Cl)cc1OC (centres undefined),50µM*,?,?,-18%[11.4 µM],-19,?
CCOC(=O)Cc1csc(NC(NC(=O)OCC)(C(=O)OCC)C(F)(F)F)n1 (centres undefined),·,-9,·,13%[57.1 µM],7,15%
CSCC[C@H](NC(=O)C1CCN(S(=O)(=O)c2ccc(C)cc2)CC1)C(=O)NC1CCS(=O)(=O)C1 (some centres undefined),56µM*,0,-4%,-14%,7,23%
COc1ccc(CN(CCN(C)C)Cc2ccccc2)c(OC)c1,8.9µM*,2,79µM*,2.5µM*,-3,-39%
O=[N+]([O-])c1cccc(OCCCN2CCC(Cc3ccccc3)CC2)c1,·,-18,·,79µM*,-25,-15%
O=C(NCc1ccc(F)cc1)c1cc(C2CCCCN2S(=O)(=O)c2ccccc2)on1 (centres undefined),·,1,·,·,-1,·
CCCN1C(=O)C(O)(c2c(C)[nH]c3ccccc23)c2ccccc21 (centres undefined),-15%[59 µM],·,?,-5%,4,34%
COc1ccc(NC2=C(NC(C)=O)C(=O)c3ccccc3C2=O)cc1,?,-12,?,-21%,-9,?
Cc1cccc(N2CCN(c3ccc4cc(S(=O)(=O)N5CCC(C)CC5)ccc4n3)CC2)c1C,?,·,-28%,11%,·,47%
CC(C)c1ccc(C2(C)NC(=O)N(C(C)C(=O)Nc3ccc(N4CCOCC4)cc3)C2=O)cc1 (centres undefined),56µM*,17,-32%,-25%,6,36%
CCOC(=O)C1CCCN(C(=O)CC(C)c2ccccc2)C1 (centres undefined),11%[12.7 µM],2,5%,-11%,2,25%
CC(=O)c1cccc(OCC(O)CN2CCN(C(=O)c3ccco3)CC2)c1 (centres undefined),?,8,71µM*,1.4µM*,-2,?
CC(=O)NC1Sc2ccccc2N=C1c1ccccc1 (centres undefined),?,10,-4%,50µM*,0,?
CCOc1ccc(C=NNC(=O)c2ccc(-n3cnnn3)cc2)cc1,·,-6,·,-33%,3,30%
CC(/C=N/n1c(-c2ccncc2)n[nH]c1=S)=C\c1ccco1,·,·,?,5µM*,-11,-5%
Cn1ccnc1SCc1cn2ccccc2n1,?,2,-4%,?,2,5%
CN(C)c1ccc(/C=N/NC(=O)CNC(=O)c2ccc3c(c2)OCCO3)cc1,?,-12,-32%,-26%,-5,29%
CCCCn1c(-c2csc3c2CCCC3)n[nH]c1=S,?,0,-31%,40µM*,-6,-5%
CCCn1c(SCC(=O)N2CCN(c3ccccc3)CC2)nc2ccccc2c1=O,8%[12.7 µM],-8,-26%,-27%,-3,2%
SMILES,G9a block,CtBP-E1A blk,BAZ2B inh,JMJD2A Tudor,Six1-Eya2 blk,HP1b chromo inh
COc1cccc(N2CCN(Cc3ccco3)CC2)c1,·,0,?,8.9µM*,-5,?
COc1cc(N=c2oc3c(C)ncc(CO)c3cc2C(N)=O)cc(OC)c1OC,-32%[59 µM],0,?,-18%,-79*,8%
Cc1ccc(C(C)C)c(OCC(=O)NN=C(CCl)CCl)c1,·,·,56µM*,·,·,·
O=C1OC2(CCCCC2)CC2=C1C1O[C@](c3ccsc3)(Cc3c1ccc1ccccc31)O2,·,·,-4%[22.9 µM],·,·,·
Nc1cc(-c2ccc(Br)cc2)nn1S(=O)(=O)c1cccc2nsnc12,?,-9,?,?,?,-13%
O=C(CSc1nnc(-c2ccc(O)cc2)o1)NNC(=O)c1ccncc1,18µM*,0,?,?,2,8%
Clc1ccccc1OCCn1ccnc1,10µM*,6,79µM*,4.5µM*,1,45µM*
CC1=NC(=O)C(N=Nc2ccccc2)N1c1ccccc1 (centres undefined),8.9µM*,?,8.9µM*,11µM*,?,-32%
CN(Cc1ccccc1)c1ccc(C(=O)O)cc1[N+](=O)[O-],0%[59 µM],7,-21%,-6%,2,4%
COc1cc(SSc2cc(OC)cc([N+](=O)[O-])c2N)c(N)c([N+](=O)[O-])c1,0.45µM*,·,8.9µM*,1.4µM*,-27,?
CCc1cc(-c2n[nH]c(=S)n2N)n(C)n1,10µM*,0,79µM*,8.9µM*,22,?
Cc1cccc(/C=N/n2c(-c3ccncc3)n[nH]c2=S)c1,1µM*,1,-8%,2.8µM*,-1,-37%
Cc1ccc(S(=O)(=O)Nc2ccccc2[N+](=O)[O-])cc1,·,-3,·,·,-2,·
CCOc1ccc(OCC)c(NC(=O)CN2CCN(c3cccc(C)c3)C(C)C2)c1 (centres undefined),?,-5,50µM*,1.1µM*,-11,25µM*
COc1ccc(C2CC(=O)c3cc(-c4nc(-c5ccc(Cl)cc5)c(C)s4)c(=O)[nH]c3C2)cc1 (centres undefined),-3%[59 µM],·,1%,-9%,·,42%
CCOC(=O)N1CCN(Cc2nc3cc(NC(=O)c4ccccc4OC)ccc3n2C(C)C)CC1,?,·,79µM*,50µM*,·,24%
Cc1cccc(NC(c2ccccc2C)c2ccc3ccc(C)nc3c2O)n1 (centres undefined),?,·,22µM*,?,·,-13%

# Screening results deposited in PubChem by National Center for Advancing Translational Sciences (NCATS).
